# 12-LOX inh – Primary qHTS assay for inhibitors of human arachidonate 12S-lipoxygenase (ALOX12): Round 2. 580,000 compounds, 1.1% hits. Polyunsaturated fatty acid lipoxygenase ALOX12 (Homo sapiens), P18054. Potency, µM (doses to about 108 µM), for inactives: top-dose activity change, negative = inhibition, hits mostly inhibitors. AID 1671190, 2021. purified 12hLO, xylenol orange hydroperoxide absorbance; further: potency means the concentration at half of the fitted maximal effect; on the % scale 0 is the no-effect control and ±100 the full control effect
# Target sequence (P18054 whole entry, looked up): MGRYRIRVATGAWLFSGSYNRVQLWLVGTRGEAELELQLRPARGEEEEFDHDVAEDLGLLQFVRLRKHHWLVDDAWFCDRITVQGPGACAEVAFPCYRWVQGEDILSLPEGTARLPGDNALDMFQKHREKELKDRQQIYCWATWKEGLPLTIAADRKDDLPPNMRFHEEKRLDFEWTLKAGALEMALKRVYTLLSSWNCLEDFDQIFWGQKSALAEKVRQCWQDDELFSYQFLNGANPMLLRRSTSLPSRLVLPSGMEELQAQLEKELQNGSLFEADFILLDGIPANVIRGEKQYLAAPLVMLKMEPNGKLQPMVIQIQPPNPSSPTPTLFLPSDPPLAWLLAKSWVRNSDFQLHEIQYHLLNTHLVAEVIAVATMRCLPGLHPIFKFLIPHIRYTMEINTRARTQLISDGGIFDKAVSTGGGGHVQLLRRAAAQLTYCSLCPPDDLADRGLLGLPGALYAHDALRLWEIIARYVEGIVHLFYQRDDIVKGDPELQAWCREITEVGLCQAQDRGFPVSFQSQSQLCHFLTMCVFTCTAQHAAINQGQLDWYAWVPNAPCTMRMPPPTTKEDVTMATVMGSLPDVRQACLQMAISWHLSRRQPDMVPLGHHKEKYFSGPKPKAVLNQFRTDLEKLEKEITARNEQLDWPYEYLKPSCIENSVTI
#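 Purified human 12hLO at 150 nM in 25 mM Hepes, 0.01% Triton X-100, pH 7.0, preincubated 15 min at room temperature with compound. Reaction started with 40 uM arachidonic acid, 30 min at room temperature. Hydroperoxide measured by Fe-xylenol orange, 573/405 nm absorbance ratio.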
# A549 tox – Nrf2 qHTS screen for inhibitors: counterscreen for cytotoxicity; A549 ARE-Fluc cells, CellTiter-Fluor viability, 18-24 h; Potency, µM (highest dose often 46 µM), for the others: top-dose activity change, negative = cytotoxicity, hits mostly inhibitors; 390,000 compounds, 0.16% hits; further: potency means the concentration at half of the fitted maximal effect; on the % scale 0 is the no-effect control and ±100 the full control effect
#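 A549 ARE_Fluc cells in 5% FBS OPTI-MEM were exposed to compounds in concentration-response for 18-24 h at 37 deg C. Viability was read by CellTiter-Fluor fluorescence (Ex 405/Em 525) after 30 min, before the luciferase read.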
# Nrf2 ARE act – qHTS of Nrf2 Activators; 410,000 compounds, 0.31% hits; AREc32 ARE-luciferase reporter (MCF7-derived line), luminescence, 24 h; Potency, µM (doses to about 46.1 µM), without a hit: top-dose activation, actives largely listed as activators; AID 624171, 2012; further: potency means the concentration at half of the fitted maximal effect; % of control where 0% means no effect; nearly all actives have a fitted effect of over 65% in size
#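 Luciferase luminescence (Steady-Glo, 30 min at room temperature) served as the read-out of ARE activation in AREc32 cells treated with compounds for 24 hr at 37 deg C.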
# LDHA block – qHTS assay for inhibitors of human lactate dehydrogenase; purified LDHA, NADH/diaphorase-resazurin fluorescence; hits give low values; activity change, % (values are at about 110 or 230 µM); L-lactate dehydrogenase A chain (Homo sapiens), P00338; 480,000 compounds, 0.15% hits; in the data active means activity change below about -30%; inconclusive means mostly about -25% to -30%;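 further: plate controls were DMSO wells for no effect and wells without enzyme for full effect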
#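 Human LDH5 at 2 nM final in Tris HCl pH 7.4 with 0.06 mM NADH and 0.2 mM pyruvate, reacted 5 minutes at room temperature. Remaining NADH coupled via diaphorase/resazurin; resorufin fluorescence read at 0 and 20 minutes, normalized to enzyme-free and DMSO wells.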
# Nrf2 block – Nrf2 qHTS screen for inhibitors; 360,000 compounds, 2.1% hits; A549 ARE-Fluc reporter, luciferase luminescence, 18-24 h; Potency, µM (top dose mostly 46 µM), for the others: at the top dose activity change, negative = inhibition, hits mostly inhibitors; AID 504444, 2011; further: potency means the concentration at half of the fitted maximal effect; on the % scale 0 is the no-effect control and ±100 the full control effect; nearly all actives have a fitted effect of over 60% in size
#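 Nrf2 activity is the BugLite luminescence, read 15 min after reagent at room temperature, following CellTiter-Fluor cytotoxicity readout (30 min, 37C). Compound titrations were applied for 18-24 h to 5000 A549 ARE_Fluc cells/well in 5% FBS OPTI-MEM.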
# mIDH1 inhibitor – qHTS for Inhibitors of mutant isocitrate dehydrogenase 1 (IDH1): qHTS. Isocitrate dehydrogenase [NADP] cytoplasmic (Homo sapiens), O75874. IDH1-R132H enzyme, NADPH consumption, diaphorase/resazurin fluorescence. Potency, µM (titrated, usually from 76.6 µM), without a hit: at the highest dose activity change, negative = inhibition, hits mostly inhibitors. 390,000 compounds, 0.093% hits. AID 602179, 2012; further: potency means the concentration at half of the fitted maximal effect; on the % scale 0 is the no-effect control and ±100 the full control effect; nearly all actives have a fitted effect of over 65% in size
#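 IDH1-R132H (0.5 ug/mL dispensed) in pH 7.5 Tris buffer was preincubated 30 min with compound, then given a substrate mix of 0.016 mM NADPH and 2 mM alpha-KG for 80 min at room temperature; remaining NADPH was read by diaphorase/resazurin fluorescence.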
# Numbers without * were called inactive; ? = inconclusive; · = no result shown; ! = not active in a repeat; [ ] = another dose, or the depositor's remark. Sampled rows, rich in hits. Any-hit rate of the full collection: about 2.7%. Unless noted, the call rests on the fitted dose curve; in most records, active means well fitted curve in the direction sought with a large enough effect; inconclusive means small, poorly fitted or top-dose-only effect, or another doubt; inactive means no such curve, though single readings can be large; an effect the other way counts as inactive or inconclusive.
SMILES,12-LOX inh,A549 tox,Nrf2 ARE act,LDHA block,Nrf2 block,mIDH1 inhibitor
Cc1ccccc1NC(=O)Cc1nnc(SCC(=O)NC23CC4CC(CC(C4)C2)C3)n1C,?,·,·,7,·,·
CN(C)c1ccc(C(=C2C=CC(=[N+](C)C)C=C2)c2ccccc2)cc1,0.32µM*,·,·,·,·,·
NC(CO)c1ccc(OCc2ccccc2)cc1 (stereo not given),?,·,·,0,·,·
COc1cc(/C=C/C(=O)c2ccc(NS(=O)(=O)c3ccc(C)cc3)cc2)cc(OC)c1O,?,?,?,16,23µM*,0%
Clc1ccccc1-c1ncc2ccccn12,22µM*,-5%,2%,-17,?,10%
COC(=O)c1ccc(COc2ccccc2/C=N/O)cc1,-28%,·,·,3,·,·
Cc1ccc(NS(=O)(=O)c2csc(C(N)=O)c2)cc1C,0%,-14%,0%,-3,16µM*,7%
COc1ccc(-c2noc(CCCC(=O)O)n2)cc1,-16%,-2%,-2%,3,1.8µM*,2%
C[C@]12CCC(=O)C=C1[C@H](O)C[C@@H]1[C@@H]2[C@@H](O)C[C@@]2(C)[C@H]1CC[C@]2(O)C(=O)CO,16%,-1%,0%,-11,7%,-6%
CC(C)Cn1c(N)c(-c2csc(Nc3ccc(Cl)cc3)n2)c(=O)n(C)c1=O,?,·,·,5,·,·
Nc1nc(N)c(-c2cccc(C(F)(F)F)c2)c(Cc2cccc(C(F)(F)F)c2)n1,?,2%,3%,1,15µM*,4%
CCC1CN(C(=O)NCc2ccccc2)c2cc(C)ccc2O1 (stereo not given),2%,?,0%,0,?,2%
COc1ccccc1Cc1c(C(C)(C)C)nc2c3ccccc3ccn12,28µM*,·,1%,-6,·,·
Cc1nnc(N2C(=O)C(O)=C(C(=O)c3ccco3)C2c2ccc(C(C)C)cc2)s1 (stereo not given),45µM*,-11%,0%,1,4%,15%
Cc1ccc(CNC2CN(C(=O)OC(C)(C)C)C2)cc1,10%[12.5 µM],·,·,·,·,·
NC(=O)C1CCN(c2nc(-c3ccc4c(c3)OCCCO4)cs2)CC1,·,·,·,-6,·,·
OC(Cn1cnnc1)c1ccccc1 (stereo not given),-33%,4%,0%,-37*,-4%,0%
Cc1cc(/C=N/n2c(COc3ccccc3C)nc3ccccc3c2=O)c(O)c([N+](=O)[O-])c1,-15%,?,3%,3,8.2µM*,-14%
Cc1cc(C(=O)COC(=O)c2ccc(O)cc2O)c(C)n1-c1ccccc1,?,-11%,0%,1,-8%,6%
CN1CCN(C(=O)c2ccc(CNC(=O)c3cc(=O)[nH]c4ccccc34)cc2)CC1,5%,·,·,4,·,·
CCCCCCCCN1C(=O)[C@H](CC(=O)NCc2cccs2)C[C@@]2(C(=O)OC)CC(C)(C)CC=C12,5%,·,·,4,·,·
O=C(NC[C@H]1OC[C@@H](N(Cc2ccccn2)Cc2ccccn2)[C@@H]1O)C1CC1,76%[176 µM],·,·,·,·,·
O=C(Nc1cccc(F)c1)c1cc(-c2ccc[nH]2)n[nH]1,20µM*,·,·,·,·,·
Cc1cccc(OCc2n[nH]c(=S)n2-c2ccccc2)c1,35µM*,5%,0%,-6,?,-1%
S=c1[nH]cnc2scc(-c3ccc(Br)cc3)c12,-12%,-11%,0%,-2,?,-6%
SMILES,12-LOX inh,A549 tox,Nrf2 ARE act,LDHA block,Nrf2 block,mIDH1 inhibitor
COC(=O)c1cccc(OCC(O)CN(C)C(C)c2cccs2)c1 (stereo not given),?,·,·,5,·,·
CSc1cccc(NC(=O)C2CCN(S(=O)(=O)c3ccc(F)cc3)CC2)c1,-5%,-6%,1%,-17,15µM*,-6%
O=C(COc1ccccc1)Nc1ccc([C@@H](O)[C@H]2COCC(=O)N2Cc2ccc(C(F)(F)F)cc2)cc1,12%,·,·,·,·,·
O=C(Nc1cc(F)cc(F)c1)C1CCN(C(=O)c2ncn3c2COC(c2ccc(F)cc2)C3)CC1 (stereo not given),59%,·,·,·,·,·
O=C1NC(=S)/C(=C\c2ccc(-c3ccccc3Cl)o2)S1,35µM*,-28%,6%,-7,-16%,-13%
COc1cccc(CNC(=O)c2ccc(C)cc2)c1,7%,·,·,12,·,·
C[n+]1c2n(c3ccccc31)N=C(c1ccc(-c3ccccc3)cc1)CS2,?,?,-1%,-2,10µM*,2%
O=S(=O)(Nc1nc2ccccc2nc1NC1CCCCC1)c1ccc(F)cc1,0.63µM*,·,·,-2,·,·
CCCCc1c(C)[nH]n(-c2nc(C)c(C(=O)Nc3ccccc3)s2)c1=O,47%,·,·,-3,·,·
O=C(NNC1=Nc2ccccc2SC1)c1ccc(Cl)cc1,0%,?,-1%,-3,10µM*,0%
CCCC[n+]1ccn(C2=C([O-])c3ccccc3C(=O)/C2=N\S(=O)(=O)c2ccccc2)c1,37%,?,-2%,18,20µM*,12%
COc1cc2c(=O)c(C(=O)c3ccc(C)c(C)c3)cn(Cc3ccccc3)c2cc1OC,?,-10%,0%,-14,20%,-3%
CCc1cc(C(N)=O)sc1C,-2%,·,·,12,·,·
O=C(COc1ncnc2ccc(Br)cc12)Nc1cc(F)ccc1F,-53%,·,·,9,·,·
Cc1cccc(C(=O)NNC(=S)NC(=O)/C=C/c2cccs2)c1,35µM*,·,·,-22,·,·

# Source: PubChem (National Center for Advancing Translational Sciences (NCATS))
